How the values were obtained:
RUNX1 [1] = target: RUNX1 (UniProt Q01196); test: RUNX1 binding intensity (PBM fluorescence), RUNX1 alone (arbitrary fluorescence units); higher = stronger binding; conditions: RUNX1 concentration 2 nM; ETS1 concentration 0 nM
Procedure: (§1)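 Cooperative gcPBM on 36-bp genomic probes with neighbouring ETS1 and RUNX1 sites. Recombinant human RUNX1 (2 nM) was incubated alone or with ETS1 (25 nM) and detected with anti-RUNX1 antibody plus Alexa488 secondary. Values are medians over 4 replicate spots; the RUNX1+ETS1 data were normalised to the RUNX1-only data. The probes sit in constant array flanks that are not printed.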

RUNX1 [2] = target: RUNX1 (UniProt Q01196); test: RUNX1 binding intensity (PBM fluorescence) in presence of ETS1, normalised to RUNX1-only experiment (arbitrary fluorescence units); higher = stronger binding; conditions: RUNX1 concentration 2 nM; ETS1 concentration 25 nM
Procedure: as §1

ETS1 = target: T1, ETS1 (UniProt P14921); test: ETS1 binding intensity (PBM fluorescence) in presence of RUNX1, normalised to ETS1-only experiment (arbitrary fluorescence units); higher = stronger binding; conditions: ETS1 concentration 1 nM; RUNX1 concentration 25 nM
T1 sequence: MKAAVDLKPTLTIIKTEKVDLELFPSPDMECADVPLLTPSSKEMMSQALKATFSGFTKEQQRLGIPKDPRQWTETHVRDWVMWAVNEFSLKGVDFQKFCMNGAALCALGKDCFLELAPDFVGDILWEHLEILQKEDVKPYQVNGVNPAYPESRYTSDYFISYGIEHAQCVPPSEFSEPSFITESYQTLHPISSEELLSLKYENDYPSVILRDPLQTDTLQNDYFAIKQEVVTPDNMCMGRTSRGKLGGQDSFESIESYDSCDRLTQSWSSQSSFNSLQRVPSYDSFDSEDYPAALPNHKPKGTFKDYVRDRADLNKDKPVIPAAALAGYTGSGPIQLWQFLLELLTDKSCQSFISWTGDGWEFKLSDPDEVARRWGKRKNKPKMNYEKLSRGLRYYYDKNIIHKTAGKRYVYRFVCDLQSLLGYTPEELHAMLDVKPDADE
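Wherever RUNX1 binding intensity (PBM fluorescence) in presence of ETS1, normalised to RUNX1-only experiment is given: Full-length recombinant human ETS1 or RUNX1 bound to double-stranded 36-bp genomic probes on microarrays, detected by protein-specific primary antibody and Alexa488 secondary, spot fluorescence as median of four replicate spots.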
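Wherever RUNX1 binding intensity (PBM fluorescence), RUNX1 alone is given: Full-length recombinant human RUNX1 bound to double-stranded 36-bp genomic probes on a high-density microarray, scored as Alexa488 fluorescence per spot via anti-RUNX1 antibody, median of four replicate spots.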

Sequence of RUNX1 (Q01196 whole entry): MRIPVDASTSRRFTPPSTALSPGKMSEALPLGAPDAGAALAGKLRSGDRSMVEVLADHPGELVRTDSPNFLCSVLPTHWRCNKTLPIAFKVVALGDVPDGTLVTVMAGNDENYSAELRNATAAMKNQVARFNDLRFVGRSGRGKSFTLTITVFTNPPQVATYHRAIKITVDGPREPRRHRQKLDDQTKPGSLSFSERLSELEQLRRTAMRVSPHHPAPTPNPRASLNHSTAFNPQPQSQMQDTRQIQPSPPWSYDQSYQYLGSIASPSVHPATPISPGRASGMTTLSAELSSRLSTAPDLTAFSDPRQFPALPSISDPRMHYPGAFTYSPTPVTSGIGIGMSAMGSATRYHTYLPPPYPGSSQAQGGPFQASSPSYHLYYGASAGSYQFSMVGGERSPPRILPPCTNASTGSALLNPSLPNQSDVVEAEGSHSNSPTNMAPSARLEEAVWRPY

Sequence	RUNX1 binding intensity (RUNX1 [1])	RUNX1 binding intensity (RUNX1 [2])	ETS1 binding intensity (ETS1)
TATCGACAAAAGTTCCGGCCCGCGGTAGCGGAGGGA	879	970	
GGGTGAGTATTTCCTCCTGCGGTGGGTCGGCATGTA	796	1570	
CTTTGTTACTTTGGGGAAATGTGGTTCTGCGCCACC	1110	927	
TTGTTCCACCCCCGCGGAAACCGCTGCTCGCTGGGC	913	965	
ATAGACCCAGCCCGTCCGGTAACCGCGCTCCTCGAT	836	913	
GCCTCCTTCCTGGGCTCCTTTAAGAGGGTGGTAACG	743	1130	
TTTGTTGTTCCGGGTGCGAGGCGGCCGCAGCTTCCA	1090	1180	
GCCAAGGCCTTCCGCCGAGTTGGTTTTTGGGTTGTT	867	952	
AGAGGCTTCCTGAGGAACTGGTGTGGTCAGGGGAGC	740	1010	
CACCCTGCCACTTCCCTAAACTCCCCGCACAGGCCG	1640	2140	
CAAGGAGGCTTCCTGCGTGGGGCCGCAGAGCGAGTC	658	869	
GCTTAAGGAAGGGACAACTAGAGTGGGTTACTCTGC	863	717	
GGGGGAGCAAGCGCCTTCCGCGGTCGCTGGGGGGAG	939	812	
ACTCACACCACGGAAACTGCGGCTCGGCAGGCTGAG	808	885	
AAGACACCAACGCTCGGAAACCGCCAGACACCAACG	945	916	
GCAGTCAGAAGGTGCGGATGCGGTAAGGTATGCGCT	835	1270	
GGCGGGGCATCCGGCAGCACCGCCTGCGGGCGCCCG	667	1070	
AGGAAACCACAAGTTATTCCCTGCAAAGGTCTTGAT	3320	6430	
GGCGAGGCTGAGAGGAAACCACACTCTCACTGGGGT	933	921	
CAACCCAAGGGGATGTGCTCACTGCGGTGAGGAGGC	806	893	
GGGCGGAAGGGGTTCGCACGCCAAGAACCGCCATGC	855	683	
TTTCTTCTGATCTTCCTCCCCGCACGTCTGCACAGG	1220	1020	
TTAACTCCACGGAAGAATAAACCACCACCGCTCACC	1080	908	
TCTGCCGCCAGCCCATCCGCGACCGCATCCAGATCT	1250	1210	
CCGCCCCCGGACGGTCACAGCACCCAAACCGCAGGC	2740	3240	
GCGGCTTTGTACGGAAACCCACACACATTGTTATTT	984	1020	

Sequence	RUNX1 binding intensity (RUNX1 [1])	RUNX1 binding intensity (RUNX1 [2])	ETS1 binding intensity (ETS1)
CCCATCCATCCGCCTCCAAAGTAACCTCAAGAATTT	2140	2490	
TCCTGCCCTCCCATCCTGTGGTCAGAGGCCAGGGCT	854	1580	
GAGGCCGAAAGGAAGTTTGAGGTTAAGCACAAGATG	792	1060	
GAGTTCTCCGCTTCCTTGCGGCCGGCGGGATTAGCC	907	1030	
CTTCTTCCTGCTGAGACTGATACAGCCCGCAAAGCT	994	1800	
TTCATAAAGGAGAGGAAACCTGACCACGACAGAAAG	897	754	
CTTTCTGGTTTCCTTCCTTTTTGGTTTTGGTTTCAT	1630	2830	
CTGAGACATCCTGATAATTCTGTGGGTTACCCCAAA	728	1280	
CATCTCGGAAACGGACAGCAAGATCCCGCATTAACA	977	853	
CCCCTACTTCCCTTTTTGCTGGGCCGCAGTTTCGGT	1490	2220	
GGGGGAAGCTTCCTGAGGTGAAATAGACCGCTGTGC	735	960	
GCTGTCCGTTTCCGAGATGTTAATGCGGGGTCTTGC	866	1070	
GACACAAGAACAGCAGGATGTGGTCAGAGGCGTCGT	722	3510	
TCGCCCACTTCCCCACCTCTCAAAAGACCACAGGCA	1560	2140	
CAGTGTTCCGCGTCCGGGGGTTTGTGGGAGTTGCCT	989	1120	
TGACACCAGCCCTGAGGATGTGGTTCATCCTCCCAC	868	817	
TTACCCCAGGAAAAGCCTCCTCACCGCAGTGACCAG	998	905	
CGGGGTTTCCTGGTGGCTGCGAGCGGTGGGGACGGC	728	1140	
GTTGGTCGCGCGCCTTCCTGCGGCTAAGATGGCGAC	749	923	
TCTGGCTGGGTGTTGGGATGTGGTTAACCGGGTTGG	797	876	
GGGATCCTTCCGCTCCGGGTTAACCCCGACCGCGCC	795	1620	
ACCGAAAACAGGGCCTTCCGCGGTTATACAGATCCT	868	998	
CTCCCGGACGCTAACGTCTGGCAAACCACATTGCCC	993	857	
CCCTTCCTGTGAGGGAGGTTCCAGTTCCCACAGCGG	782	1670	
GCACGGCGGAATTTCAAATGGGGTTTTGTGGTTTCT	1220	1280	
TACAGCTTCCTTCACCCCACTTGTGGCCTGGGTTAC	814	913	

Sequence	RUNX1 binding intensity (RUNX1 [1])	RUNX1 binding intensity (RUNX1 [2])	ETS1 binding intensity (ETS1)
CCACCTCCTCCGGACGCCGCCCGCAACTGAGCATGC	1030	1230	
TGCTGCAGCGGCGCTTCCTGGTGGTCAGGGCGCCAT	707	924	
ACAGACAGCATCCTGAGCTCGTGGTTAGAACACCCT	841	985	
TCCACAGCCGGTTCCGGCCGGTTCCCACAAGCCCCT	844	1130	
GACAGTTTTCCGGCCTAGTTTGCGGCTGCTCCTGCC	830	2440	
CATTTCAGTCCAGGATGTGGGTGCACACACCGCTTC	798	1430	
AATCGCGCAGTTCCGCAGCTGCCGCCCCACAACCGT	863	960	
TTACCCCGGCGGAACGGAGGCCTGCGGTCGCGGCGG	941	1210	
CTGGGCGTGGGCTTCCTGCGGCTGAGTGGCAGCTTC	740	997	
CAGTTTATCCTGTGAGAGCCTTGTGGTTCCTACTAA	773	859	
AGTTTTCCGTCGGGCTCCCAGTGACGCCGCAGAGGT	764	1180	
CCTGAAGCTCATGCGGAAAACCCACAAAGGGGTGCC	932	828	
AGTTTCCTGAACTCAGAGCACAGTTGTGGTGCAGAA	743	1270	
CGGGCCGGATCGCCTTCGCCGCCGCCCGCCCGCAAA	979	866	
CACTCCCCGAATCCGGTCTGCGGCGCGCTCGGGGCC	774	1250	
GGCGACCAGCTCCGGAAAGCGCGGTGGGGACGCGCT	805	865	
GCTAACGGAACCAGCACGCGGCCACCGCAGGAACCT	853	869	
GCCGCGCGGAAGCCTCCGCCCTGTGGTTTTGGAGCC	1030	1530	
TTAGAGCTGACATCCTTGCGGTCCACAGCCTCCAAA	961	1090	
GATGACTTCCTCAGTTCAGGGCTATGTGCGGGGGAG	833	1060	
AGAGGCAGTTCCGGGGTGGGAACCGCGCGGAGCTTT	687	1220	
TTCTTCCCCCTTCCGGTCGCTGAGTGGTTGAGGCCG	898	2500	
GGATGACATCCGGCACCAACTTAACCACTAATCTCA	947	2410	1690
TATGGCGGGCAGGAAGTGCGGGTGCGCGCCTGCGCA	642	1360	5650
CTTAGTGGGGCAGGATGTGGTCAGGGAAGCTGATCT	836	7670	29900
CAGTGGCTAAGGATCCGGTGTTGCGGTGATACATGA	804	1280	643

Sequence	RUNX1 binding intensity (RUNX1 [1])	RUNX1 binding intensity (RUNX1 [2])	ETS1 binding intensity (ETS1)
CTGTCATCTTCCTGACAGCACGCCCACAAAGGACCA	843	916	377
ACACACTGACTTCCTGTTGTGGGAGATAAAGTGTGG	698	1730	2780
ATCACTTGTTTCCGCCAGCAAACCACAGGTCCCCAG	1550	3750	811
GTGGCCTCTTCAACAGGAAACCACAATATTTTTGTT	1410	2710	10500
GCCCCGGAAGTGGCCCGGCTGTTGGCCGCAGCGGGA	667	1710	3480
CTGCAGATGCATTTCCTTTTTGTGGTAGCAAGCGTG	805	1470	932
GTGTGGAAGGAGGAAGCGAGAATGTGGTTACTTAGG	868	1190	1890
ACCAACCGGAAGTGATCGTGTTGTGGCCGAAGGAGG	785	1590	18100
AAACATCATAGGAAGTGGATTTTGTGGTGAGAGACA	870	1130	3880
GCCACTTCCTGGAAAACAGTAATTACCACACGTCTC	1100	2160	546
ACGACGTCCCGGAAGTGCTGCGGCAATGTTGCTCTT	759	1470	6620
CAGCTCTCTCGCTTCCTGTGGTGTAAACATGAAGCA	964	1500	1400
GGACGCTTCCGGTGGAAGGGAGCTGTTGCGGGGCTT	716	1950	1660
CCTCCCTGAGGGGGAAGTGGTTTTTGAGTCTGAGTC	859	1020	1190
GGGGAACGGAAGCTGCTGTCGTTACTGGCGGTTGTA	767	929	1320
CAACTGACCGGACAGAACACAGCCACAAAACACGAG	944	824	507
GAGCAGGAAGCACCCCCAGCACAGGCCTGCGGTGAG	741	911	1350
TAGCCGTACGGAAATGTTTGTGGTTCTCTGCATCTA	912	1230	1010
AGCGTTGTCTTCCGGCCTCAACCACTCAGCGACCGG	751	1760	10600
CGGGTTGGGCAGGAAGCAGCATGACCGCAGTGGGTC	959	3250	17000
CACCTGGCCCGGACGGCTGCGGTCTGGAGGGCTGTC	1650	2050	792
CTCTAGAGGCTTCCTGCCCAACCACCAAGAAAAAGC	817	1180	668
GGCCGGGGGCAGGAAGCTGCGGCGCTGGCTCCCCCC	649	884	3390
GAGTTCTAGACTACAGGATGTGGTTAGAAGAAAAGA	837	4800	56900

Reference: the supplement of paper PMC10681739
